For part of these data: Results with a measured potency or affinity are listed apart.
How the values were obtained:
Staphylococcus aureus = experiment: Antibacterial activity against Staphylococcus aureus MRSA ATCC 43300 (CO-ADD:GP_020); MIC in CAMBH media using NBS plates, by Resazurin F(560/590); assay type: functional; settings: Concentration 20 uM, ASSAY_TEST Inhibition of Bacterial Growth, detection method Resazurin, Fluorescence (ex560/em590), MEDIA CAMHB, plate type 384well, CORNING #3640, time 18 hr
Acinetobacter baumannii = experiment: Antibacterial activity against Acinetobacter baumannii ATCC 19606 (CO-ADD:GN_034); MIC in CAMBH media using NBS plates, by Resazurin F(560/590); assay type: functional; settings: Concentration 20 uM, ASSAY_TEST Inhibition of Bacterial Growth, detection method Resazurin, Fluorescence (ex560/em590), MEDIA CAMHB, plate type 384well, CORNING #3640, time 18 hr
Escherichia coli = experiment: Antibacterial activity against Escherichia coli ATCC 25922 (CO-ADD:GN_001); MIC in CAMBH media using NBS plates, by Resazurin F(560/590); assay type: functional; settings: Concentration 20 uM, ASSAY_TEST Inhibition of Bacterial Growth, detection method Resazurin, Fluorescence (ex560/em590), MEDIA CAMHB, plate type 384well, CORNING #3640, time 18 hr
Klebsiella pneumoniae = settings: Concentration 20 uM; ASSAY_TEST Inhibition of Bacterial Growth; detection method Absorption (OD600); MEDIA CAMHB; plate type 384well; NBS; CORNING #3640; time 18 hr
Candida albicans = settings: 20 µM
Cryptococcus neoformans = settings: Concentration 20 uM; ASSAY_TEST Inhibition of Fungal Growth; detection method Resazurin; Absorption (OD600-OD570); plate type 384well; NBS; CORNING #3640

Compound | Inhibition (Staphylococcus aureus) [%] | Inhibition (Acinetobacter baumannii) [%] | Inhibition (Escherichia coli) [%] | Inhibition (Klebsiella pneumoniae) [%] | Inhibition (Candida albicans) [%] | Inhibition (Cryptococcus neoformans) [%]
COc1ccc(C2OC3=Nc4cc(C)c(C)cc4NC3=C2O)cc1 (centres undefined) | 19.36 | 6.66 | 1.83 | 7.32 | 1.04 | -7.87
COc1c(/C=N/NC(N)=O)c(OC)c(OC)c2c1CCO2 | 5.41 | 0.63 | -9.64 | 15.41 | 4.39 | 14.65
CC1=C(C#N)C(C)(C)C(C#N)=C(C)N1 | 13.81 | -13.23 | 8.21 | 8.84 | 0.55 | -14.16
CCc1oc2ccccc2c1C(=O)c1cc(Br)c(O)c(Br)c1 [BENZBROMARONE] | -12.4 | -9.24 | 7.93 | 12.45 | 9.57 | -6.93
O=C1c2ccccc2NC(c2cc(Cl)cc(Cl)c2O)N1CCc1ccccn1 (centres undefined) | 27.48 | -1.5 | 9.13 | 12.19 | 2.81 | -0.4
Cc1ccncc1C(N)=O | 0.11 | -6.4 | 17.18 | 14.09 | 1.98 | -4.15
O=S(=O)(O)c1ccc(/N=N/c2ccccc2)cc1 | -3.11 | 7.18 | 5.47 | 7.84 | 2.54 | -15.64
C#CCNc1ccc(C(=O)OCC)cc1 | 7.69 | 8.65 | -0.61 | 11.49 | 5 | -3.8
Cc1cc(=O)n2nc(-c3ccc(C(C)(C)C)cc3)cc2[nH]1 | 15.3 | 0.45 | 6.17 | 14.85 | 4.49 | -5.87
O=C(Nc1nnc(C(F)(F)F)s1)c1c(F)cccc1F | 18.6 | 12.37 | 3.33 | 14.22 | 14.6 | 22.23
O=C1OCC/C1=C\c1ccc(O)cc1 | -0.41 | -7.68 | 4.86 | 11.2 | 3.18 | 0.19
CC(=O)Oc1ccc(OC(C)=O)c2c1CC(C)=C(C)C2 | 4.66 | -3.24 | 12.77 | 4.69 | 1.46 | -18.35
COc1ccc(C(=S)N2CCN(c3ccccc3C)CC2)cc1 | 6.05 | -20.13 | 15.7 | 10.93 | 24.1 | -16.11
Nc1ccc(SCc2nc3cccc4c3n2CCC4)cc1 | 3.62 | -8.53 | 10.5 | 16.5 | -0.32 | -14.91
Cc1nc2nc(C(F)(F)F)[nH]c2nc1C | 10.93 | 9.55 | -5.58 | 7.77 | 3.03 | -5.2
Cn1nc(NC(=O)C(F)(F)F)c2ncc(-c3ccc(Cl)cc3)nc21 | 20.42 | 13.75 | 1.31 | 13.33 | 2.95 | -3.57
CCC(CNc1cc(OC)cc2cccnc12)NC1CCCCC1 (centres undefined) | 4.02 | 11.06 | 4.95 | 14.97 | -0.36 | -7.8
COc1cccc2c1C(CO)N1C(C#N)C3CC(C(=O)O)C(C1C2)N3C (centres undefined) | 14.9 | -10.77 | -1.99 | 21.32 | 4.33 | -4.3
CC1=NC(C)(C)CC2CCC(O)C12 (centres undefined) | 15.01 | -5.87 | 9.74 | 11.22 | 1.52 | -2.24
Cc1cc2c(cc1C)NC1=C(O)C(c3cccc(O)c3)OC1=N2 (centres undefined) | 3.69 | 4.58 | -10.78 | 28.82 | 3.61 | -0.13
O=C1CSC(c2cccs2)N1c1nncs1 (centres undefined) | 13.4 | -18.82 | 13.34 | 3.03 | -0.07 | -10.32
Cc1ccc(Cl)cc1NC(=O)c1cc2ccccc2cc1O | 5.29 | -8.92 | 15.86 | 12.1 | 4.11 | -7.39
C=CCN=C(S)Nc1cccc([N+](=O)[O-])c1 | -6.7 | -8.3 | 0.98 | 6.17 | 0.93 | -2.12
Nc1ccccc1C(=O)Nc1ccc(Cl)cc1Cl | 13.76 | -19.7 | 13.8 | 0.81 | 3.17 | -17.52
O=C1NCN(CCO)CN1 | 3.46 | -3.91 | 8.55 | 4.75 | 0.72 | -3.9

Compound | Inhibition (Staphylococcus aureus) [%] | Inhibition (Acinetobacter baumannii) [%] | Inhibition (Escherichia coli) [%] | Inhibition (Klebsiella pneumoniae) [%] | Inhibition (Candida albicans) [%] | Inhibition (Cryptococcus neoformans) [%]
O=C(O)/C=C/C(=O)Nc1cccc2cccnc12 | 36.64 | -0.12 | 28.31 | 7.62 | 8.39 | 9.5
CC(=O)Nc1ccc(S(=O)(=O)N/N=c2/sc3ccccc3n2C)cc1N | 12.5 | 3.99 | 3.58 | 3.38 | -0.64 | -8.3
CC(=O)Nc1cc(NC(C)=O)ncn1 | 12.16 | -10.63 | 12.12 | 16.66 | 3.12 | -1.27
O=c1nc2onnc2c(/C=N\O)[nH]1 | 11.4 | -9.04 | 10.25 | 15.41 | -0.67 | -3.06
CCCCCc1cccnc1 | 1.69 | -4.62 | 11.47 | 10.71 | 2.3 | -0.18
Cc1nc(O)c(Cc2ccccc2O)c(-c2ccccc2)n1 | 22.69 | -8.89 | 10.21 | 16.82 | 2.26 | 5.06
Cc1cn(C2CC(O)C(CO)O2)c(=O)n(Cc2ccccc2)c1=O (centres undefined) | 4.94 | 6.87 | 7.7 | 11.99 | 1.89 | -13.31
C[C@@H]1C[C@H]2OC(=O)[C@@]3(C)CCC[C@@](C)([C@@H]23)[C@@]1(O)CCc1ccoc1 | -8.43 | -3.35 | -14.05 | 4.6 | -0.12 | -1.32
Cc1ccc(-c2cssc2=S)cc1 | -26.91 | -10.22 | -20.59 | 2.16 | 13.1 | 11.55
O=C(O)c1ccc(N2CCCCC2)cc1O | 7.99 | -7.54 | 7.11 | 12.65 | 8.64 | -11.23
Cc1cc(NC(=O)c2ccccc2)c(Cl)cc1N | 13.14 | 13.32 | 3.07 | 14.81 | 3.76 | -3.43
N#CC1=C(Nc2ccccc2Cl)SC(c2ccccc2O)NC1=O (centres undefined) | 1.74 | -8.74 | 4.44 | 12.14 | 4.82 | -3.28
COC(=O)C1=C(C)NC(C)=C(C(=O)OC)C(N2C(=O)CCC2=O)C1 (centres undefined) | 18.88 | 6.44 | 0.27 | 9.26 | 2.3 | -2.75
CC1=CC2C(C(O)CC3(C)C2CC(C)C32OCOC23COCO3)C2(C)C/C(=C/O)C(=O)C=C12 (centres undefined) | 18.36 | -11.09 | 9.35 | 4.64 | 15.1 | -16.69
Cn1ncc2c(Nc3ccc([N+](=O)[O-])cc3)nc(Cl)nc21 | -16.06 | 3.27 | -14.4 | -8.72 | -1.97 | -3.09
O=C(O)Cc1ccc(/N=N/c2c(O)c(C(=O)O)cc3ccccc23)cc1 | 6.99 | 6.89 | 1.22 | 11.34 | -4.81 | -5.37
Cc1ccc(-c2nc(-c3nccc4ccccc34)oc2-c2ccccc2)cc1 | 17.39 | 5.86 | 4.4 | 6.85 | 18.7 | -2.8
CC(=O)Oc1ccc(OC(C)=O)c2c1CC1(C)OC1(C)C2 (centres undefined) | 13.73 | 5.72 | 3.36 | 9.63 | -0.12 | -11.66
O=C(O)CCc1cccnc1 | 18.41 | -3.93 | 16.49 | 14.5 | 1.32 | -2.51
O=c1n(CC2CO2)c(=O)n(CC2CO2)c(=O)n1CC1CO1 (centres undefined) [TEROXIRONE] | 0.12 | -10.62 | 4.44 | 8.68 | 3.23 | -12.57
c1ccc2c(c1)cnc1ccccc12 [PHENANTHRIDINE] | 1.61 | -6.38 | 4.54 | 11.56 | 4.34 | -7.16
CCCCCn1cnc2c(S)nc(N)nc21 | 4.88 | -14.99 | 12.21 | 5.23 | 1.29 | -16.43
CSc1nc(N)c(C(=O)Nc2ccc([N+](=O)[O-])cc2)s1 | 3.88 | 5.85 | 8.19 | 8.8 | 7.49 | -10.16
CSc1ncc2ncn(C3OC(CO)C(O)C3O)c2n1 (centres undefined) | 5.7 | 9.73 | -9.56 | 13.33 | 3.06 | -1.46

Reference: ChEMBL document CHEMBL4296182, “CO-ADD screening of NIH NCI Diversity Set V”
